# Compounds with a hit are over-represented: about 3.5% of the library has one in this group of screens.
# FBA Mtb inh: inhibits M. tuberculosis FBA enzyme; P9WQA3; purified M. tuberculosis FBA, fluorescence read-out; inhibition, % at 1 µM; actives 2.3% (n = 360,000); AID 588726;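 also: 0% = vehicle and 100% = reference inhibitor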
# GDH-TPI counter-1: inhibits GDH-TPI coupling enzymes, artifact for Mtb FBA screen; inhibition, % at 4.8 µM; AID 588335; GDH-TPI coupled enzyme counterscreen, NADH absorbance; actives 1.2% (n = 360,000); in the data active = inhibition above about 30%;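 also: 0% = DMSO wells and 100% = wells lacking the enzyme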
# Rv3671c inh: inhibitors of M. tuberculosis serine protease Rv3671c. actives 0.048% (n = 320,000). inhibition, % at 5.96 µM; in the data active = inhibition above about 38%;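 also: extracellular domain of Rv3671c used as enzyme; 0% = enzyme with DMSO and 100% = no enzyme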
# Target sequence (P9WHR9 whole entry, looked up, the tested form may be a part): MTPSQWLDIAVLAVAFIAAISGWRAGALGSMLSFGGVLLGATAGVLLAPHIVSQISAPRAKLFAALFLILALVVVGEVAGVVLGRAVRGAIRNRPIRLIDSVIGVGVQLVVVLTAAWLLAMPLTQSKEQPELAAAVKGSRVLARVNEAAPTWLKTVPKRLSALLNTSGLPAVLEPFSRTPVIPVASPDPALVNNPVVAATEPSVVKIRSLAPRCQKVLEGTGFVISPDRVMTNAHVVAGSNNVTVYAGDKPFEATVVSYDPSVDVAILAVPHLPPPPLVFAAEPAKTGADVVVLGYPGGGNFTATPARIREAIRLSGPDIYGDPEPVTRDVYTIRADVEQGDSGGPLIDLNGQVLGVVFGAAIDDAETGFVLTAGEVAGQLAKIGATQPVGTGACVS
# UGM FP inh: inhibitors of M. tuberculosis UDP-galactopyranose mutase | purified UGM, fluorescence polarization probe displacement | actives 0.06% (n = 320,000) | AID 504406 | inhibition, % at 10 µM; in the data active = inhibition above about 10%, passing the limit was not always enough
# Mtb FBA inh conf: confirmation of M. tuberculosis fructose-bisphosphate aldolase inhibitors | shares compounds with FBA Mtb inh | purified M. tuberculosis FBA, fluorescence read-out | inhibition, % at 1 µM | actives 78% (n = 5,600) | AID 651616;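 also: 0% = vehicle wells and 100% = reference inhibitor wells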
# GDH-TPI counter-2: counter-screen for M. tuberculosis FBA inhibitors: GDH-TPI coupled enzyme inhibition; shares compounds with FBA Mtb inh; GDH-TPI coupled enzyme counterscreen, fluorescence; inhibition, % at 1 µM; actives 81% (n = 5,600); AID 652141; in the data active = inhibition above about 10%
# Active calls of the source: *; nt = no result shown; + = active, no number. Rule as the data show it, unless noted: active = inhibition above about 27%; inactive = the rest.
SMILES,FBA Mtb inh,GDH-TPI counter-1,Rv3671c inh,UGM FP inh,Mtb FBA inh conf,GDH-TPI counter-2
Cc1ccc(C(C(=O)NCC2CCCO2)N(C(=O)c2snc(C(N)=O)c2N)c2ccccc2F)o1 (configuration not stated),33*,9,-4,-1,59*,39*
COc1cccc(C(C(=O)NCC2CCCO2)N(C(=O)Cn2nnc3ccccc32)c2ccc(NC(C)=O)cc2)c1 (configuration not stated),-3,8,-6,1,nt,nt
COC(=O)[C@@]1(Cc2ccc(F)cc2)[C@H]2c3cc(C(=O)N(C)C)n(Cc4c(CO)[nH]cc(C)c4=O)c3C[C@H]2CN1C(=O)c1ccccc1,nt,nt,5,3,nt,nt
COc1ccc(C(=O)Nc2ccc3nc4n(c(=O)c3c2)CCCCC4)cc1OC,-2,-8,nt,nt,nt,nt
FC(F)(F)c1nc2nc(Cl)c(Cl)nc2n1CCCN1CCOCC1,48*,20,nt,nt,+,+
CCC(C)Sc1ccc(-c2nc3ccc(Cl)cn3c2NCc2ccccc2)cc1 (configuration not stated),2,12,5,0,nt,nt
Cc1nn(-c2ccc(F)cc2F)c(=O)c2noc(C)c12,1,1,6,2,nt,nt
O=C(O)CNc1ccccc1C(=O)O,58*,7,-13,0,-5,-4
O=C(OC(C(=O)NC1CCCCC1)c1ccccc1F)c1ccco1 (configuration not stated),1,-1,1,-1,nt,nt
N#Cc1ccc(-c2ccc(OCC3CNC(=O)O3)cc2)cc1 (configuration not stated),44*,0,3,0,+,+
COc1cccc(CN(C(=O)c2ccc([N+](=O)[O-])cc2)C2CCS(=O)(=O)C2)c1 (configuration not stated),64*,12,4,0,101*,79*
O=C1CN(Cc2ccccc2)C(=NCc2ccco2)S1,28*,3,-2,0,184*,163*
CN(C)CCNc1oc(COc2cccc(Cl)c2)nc1C#N,2,-1,3,-1,nt,nt
COc1ccc2cc(C(N)=O)c(=Nc3ccc(C)cc3)oc2c1,35*,1,-5,0,nt,+
Cc1ccccc1CNC(=O)c1ccccc1NS(C)(=O)=O,59*,14,-10,5,60*,51*
Cn1c2ccc(F)cc2c2ncn(Cc3ccccn3)c(=O)c21,27*,18,-4,-1,47*,41*
CCc1ccc2nc(N=C(N)N)nc(C)c2c1,40*,6,8,-1,177*,133*
O=C1NN=C2CCCCCCCCCCC12 (configuration not stated),3,10,nt,nt,nt,nt
CNc1cncc(-c2cccc(C(C)=O)c2)n1,0,18,nt,nt,nt,nt
CCCOc1ccc(-c2nc(C#N)c(N3CCN(C)CC3)o2)cc1,40*,4,-2,0,-5,1
CCOC(=O)NC(=O)C(/C=N/c1sccc1C(=O)OC)=C(\C)O,-3,11,-4,1,nt,nt
C=CCn1cc(-c2cccc(Cl)c2)cc(C#N)c1=O,28*,2,3,-2,69*,48*
Cc1ccc(-n2cc(CN3CCC(O)(c4ccccn4)CC3)c(-c3ccc(F)cc3)n2)cc1,4,7,-5,0,nt,nt
CN(C)C(=O)c1ccc(NC(=O)COC(=O)C2CCN(S(=O)(=O)c3ccc4c(c3)OCCO4)CC2)cc1,-4,4,-6,-3,nt,nt
CCn1c(SCC(=O)N2CCOCC2)nnc1-c1cccs1,70*,6,-2,0,142*,117*
SMILES,FBA Mtb inh,GDH-TPI counter-1,Rv3671c inh,UGM FP inh,Mtb FBA inh conf,GDH-TPI counter-2
CN1c2ccccc2C(=O)NC1c1ccc(Cl)cc1 (configuration not stated),15,-2,-3,1,nt,nt
O=S(=O)(Nc1nc2cc3c(cc2nc1Cl)OCCO3)c1ccccc1,48*,3,-2,-2,61*,37*
Cn1c(-c2ccc(Cl)cc2)ccc(C#N)c1=O,4,24,1,1,nt,nt
CCOc1c2ccc(C(=O)NCc3cc(C(F)(F)F)cc(C(F)(F)F)c3)cc2nn1C,57*,9,1,-1,60*,44*
Cc1c(C)c2ccc(OC(C)C(=O)NCCN3CCOCC3)c(C)c2oc1=O (configuration not stated),47*,9,-2,-1,+,+
CCC(CO)Nc1ccn2nc(-c3cccs3)cc2n1 (configuration not stated),39*,8,nt,nt,+,+
Cc1ccc(C2Nc3ccccc3-c3nc4ccccc4n32)o1 (configuration not stated),82*,1,-20,-2,119*,95*
O=S(=O)(NCc1ccc2c(c1)OCO2)c1ccc(F)c(F)c1,-1,-6,4,1,nt,nt
CC(=O)Nc1ccc(NC(=O)CSc2ccc3nnc(-c4cccnc4)n3n2)cc1,-4,-5,2,-3,nt,nt
Cn1c2ccccc2c2c(C(=O)NCC3CCCO3)cn(C3CCCC3)c(=O)c21 (configuration not stated),12,12,3,1,nt,nt
Cc1nc2nc(-c3ccc(F)cc3)cn2nc1C,50*,9,3,3,43*,38*
C#CCSc1nc(-c2cccs2)ccc1C#N,36*,26,3,-1,51*,46*
Cc1ccc(C)c(NC(=O)CN(C)C(=O)c2nn(C)c(=O)c3ccccc23)c1,0,-2,0,-2,nt,nt
O=S(=O)(Nc1nc2ccccc2nc1NCC1CCCO1)c1cccs1 (configuration not stated),5,27,0,0,nt,nt
COc1ccc2[nH]c(C(=O)O)c(CCNC(=O)/C=C/c3ccc(O)c(OC)c3)c2c1,10,16,9,2,nt,nt
O=C(NCc1ccccc1)C1Cc2c(-c3ccc4c(c3)OCO4)ccnc2O1 (configuration not stated),65*,4,nt,nt,+,+
CC(NS(=O)(=O)c1ccc(OCC(=O)NCc2ccccn2)cc1)c1ccccc1 (configuration not stated),-3,-8,5,0,nt,nt
COc1ccc(S(=O)(=O)Nc2cccc3c2O[C@H](CN(C)S(=O)(=O)c2ccccc2)[C@@H](C)CN([C@H](C)CO)C3=O)cc1,0,-5,-10,5,nt,nt
Cc1ccc(/C=N/N=C2/NC(=O)CS2)o1,-3,26,-4,-1,nt,nt
CC1CN(Cc2ccccc2Cl)CC(C)O1 (configuration not stated),2,-1,5,2,nt,nt
O=C(CSc1nc2c([nH]c3ccccc32)c(=O)n1-c1ccccc1F)NCC1CCCO1 (configuration not stated),36*,1,-2,3,89*,53*
CC(OC(=O)c1ccccc1NCCO)C(=O)NC1CCCCC1C (configuration not stated),96*,4,4,0,1,-4
CC[C@]12c3[nH]c4cc(-c5ccco5)ccc4c3CCN1C(=O)[C@@H](CC(=O)NCCc1ccccn1)C[C@@H]2C(=O)N1CCN(C(=O)C2CC2)CC1,30*,4,nt,nt,47*,33*
Cc1cc(S(=O)(=O)NCc2ccccc2)ccc1OCC(=O)N1CCCC1,1,9,1,-1,nt,nt
Cc1c(CC(=O)NCCCC(=O)O)c(=O)oc2cc3occ(-c4ccccc4)c3cc12,4,17,-4,0,nt,nt
C=CCNc1cnn(-c2ccc(C)cc2)c(=O)c1Sc1ccc(C)cc1,41*,3,-5,4,56*,47*
CCCc1cc(=O)oc2cc(OCC(=O)NC(Cc3ccc(Cl)cc3)C(=O)O)ccc12 (configuration not stated),18,2,-5,2,nt,nt
